Source: PubChem BioAssay
FLuc counter = inhibits or activates purified firefly luciferase, miR-21 counter-screen; purified FLuc, Km substrates, luminescence inhibition; 360,000 tested, 6.9% active; Potency, µM (series often up to 57.5 µM), for inactives: top-dose activity change, negative = inhibition, most hits filed as inhibitors; P08659;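 further: plate controls were vehicle for no effect and reference inhibitor for full effect; nearly all actives have a fitted effect of over 55% in size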
Target sequence (P08659 whole entry, looked up): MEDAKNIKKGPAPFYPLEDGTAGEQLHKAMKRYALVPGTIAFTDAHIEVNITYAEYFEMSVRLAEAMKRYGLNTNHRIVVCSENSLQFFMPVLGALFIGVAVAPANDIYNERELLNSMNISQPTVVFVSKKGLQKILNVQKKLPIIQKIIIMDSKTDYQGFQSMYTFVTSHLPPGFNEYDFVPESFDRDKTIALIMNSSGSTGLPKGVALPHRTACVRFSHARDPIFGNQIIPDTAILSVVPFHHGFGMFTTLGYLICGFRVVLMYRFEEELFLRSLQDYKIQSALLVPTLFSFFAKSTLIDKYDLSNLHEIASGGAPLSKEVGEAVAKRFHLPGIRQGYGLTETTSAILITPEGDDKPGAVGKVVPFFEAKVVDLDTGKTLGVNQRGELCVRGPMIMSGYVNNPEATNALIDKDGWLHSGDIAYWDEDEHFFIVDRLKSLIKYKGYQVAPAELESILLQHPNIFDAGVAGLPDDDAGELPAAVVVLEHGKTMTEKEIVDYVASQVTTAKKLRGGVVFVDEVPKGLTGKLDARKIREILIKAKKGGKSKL
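Biochemical qHTS of compounds, final roughly 60 µM downward over six points, against 10 nM purified firefly luciferase using Km concentrations of substrates (10 uM D-luciferin, 10 uM ATP) in Tris acetate pH 7.5 buffer; luminescence output.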
NPC1 prom act = NPC1 promoter activation; Huh7 NPC1 promoter luciferase reporter, 24 h; AID 485313; 320,000 tested, 2.4% active; Potency, µM (doses to about 9.22 µM), for inactives: top-dose activation, usual class: activators; further: % of control where 0% means no effect; nearly all actives have a fitted effect of over 60% in size
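Compounds in DMSO were transferred onto Huh7 NPC1-luciferase reporter cells pre-incubated 2 h; after 24 h at 37 °C, Amplite reagent was dispensed and luminescence recorded 10 min later.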
ELG1 genotox = genotoxicity induction in ELG1-luciferase HEK293T cells; HEK293T ELG1-luciferase reporter, luminescence, 16 h; AID 504466; Potency, µM (doses to about 46 µM), inactives show top-dose activity change, positive = activation, actives largely listed as activators; 330,000 tested, 1.3% active; further: % of control where 0% means no effect; nearly all actives have a fitted effect of over 60% in size
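ELG1-luciferase HEK293T cells, 2,000/well; compound pinned in; 16 hr, 37 °C, 5% CO2; ONE-Glo, 30 min RT; luminescence on CCD imager.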
SMN2 splice up = increases expression of the SMN2 splice variant; 210,000 tested, 2.8% active; Potency, µM (doses to about 46.1 µM), for the others: top-dose activity change, positive = activation, usual class: activators; HEK293 SMN2-luciferase splicing reporter, luminescence, 30-36 h; further: % of control where 0% means no effect; nearly all actives have a fitted effect of over 55% in size
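HEK293 cells carry an SMN2 […]–luciferase reporter in which exon 7 inclusion puts luciferase in frame. Cells were plated 10-12 h before compound addition, then incubated 30-36 h at 37C. ONE-Glo luminescence was read; sodium butyrate at 4.5 mM final served as control.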
Rab9 prom act = activators of Rab9 promoter; Huh7 Rab9 promoter-luciferase reporter, luminescence, 24 h; Potency, µM (highest dose often 9.22 µM), inactives show top-dose activation, negative = inhibition, usual class: activators; 320,000 tested, 2.8% active; further: % of control where 0% means no effect; nearly all actives have a fitted effect of over 60% in size
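Huh7 cells stably carrying a Rab9 promoter-luciferase reporter, 1500 cells per well in OP-MEM I with 10% FBS, treated with compound 24 hours at 37C. Luciferase activity read by luminescence after 10 minutes with Amplite reagent.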
ELG1 DNA repair = inhibitors of ELG1-dependent DNA repair in HEK293T cells. HEK293T ELG1-luciferase reporter, luminescence, 16 h; DNA damage induced by 5-fluorouridine. Potency, µM (top dose mostly 46.1 µM), for the others: top-dose activity change, negative = inhibition, actives largely listed as inhibitors. 330,000 tested, 2.3% active; further: on the % scale 0 is the no-effect control and ±100 the full control effect; nearly all actives have a fitted effect of over 55% in size
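DMSO vehicle served as the neutral condition. Each well held 2,000 cells given 5-fluorouridine plus compound; after 16 hr at 37 °C/5% CO2, ONE-Glo was added and luciferase measured 30 min later.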
* hit, by the source's call. An excerpt weighted towards active compounds, which were near 9.2% of everything screened. The call rests on the fitted dose curve; in most records, active means well fitted curve in the direction sought with a large enough effect; inconclusive means small, poorly fitted or top-dose-only effect, or another doubt; inactive means no such curve, though single readings can be large; an effect the other way counts as inactive or inconclusive. Potency means the concentration at half of the fitted maximal effect.

What do the screens show for `CCOc1ccc(C(=O)COC(=O)CC)cc1`?
FLuc counter: 5.36µM*; NPC1 prom act: -1.8%; ELG1 genotox: -0.5%; SMN2 splice up: 3.0%; Rab9 prom act: -0.4%; ELG1 DNA repair: 18.4%

What do the screens show for `CC(NC(=O)CCc1nnc(Cc2cccc(C(F)(F)F)c2)o1)C1CC1` (stereo not given)?
FLuc counter: 26.9µM*; NPC1 prom act: 13.8%; ELG1 genotox: inconclusive; Rab9 prom act: inconclusive; ELG1 DNA repair: inconclusive

How did COC(=O)C1=CN(c2ccc(OC)cc2)C=C(C(=O)OC)C1c1ccc(C)c([N+](=O)[O-])c1 do in these assays?
FLuc counter: 2.9%; NPC1 prom act: -8.1%; ELG1 genotox: -0.3%; SMN2 splice up: -12.4%; Rab9 prom act: -9.5%; ELG1 DNA repair: -13.5%

How did N/C(=N\OC(=O)c1ccc2c(c1)OCO2)c1ccc(Cl)cc1 do in these assays?
FLuc counter: 0.849µM*; NPC1 prom act: 2.82µM*; ELG1 genotox: inconclusive; SMN2 splice up: inconclusive; Rab9 prom act: inconclusive; ELG1 DNA repair: inconclusive

What do the screens show for `CCOc1ccc(Nc2nc(Cl)nc(NCCO)n2)cc1`?
FLuc counter: 2.0%; NPC1 prom act: -4.1%; ELG1 genotox: 2.2%; SMN2 splice up: -5.9%; Rab9 prom act: -4.8%; ELG1 DNA repair: 1.5%

Results for Nc1nc2c(F)c(F)c(F)cc2s1 ?
FLuc counter: -13.0%; NPC1 prom act: -6.9%; ELG1 genotox: 2.5%; SMN2 splice up: 6.4%; Rab9 prom act: -2.3%; ELG1 DNA repair: 11.5%

Results for O=C(C1=C[C@@H](c2ccc(Br)cc2)C[C@@H](OCc2ccc(CO)cc2)O1)N1CCN(Cc2ccccc2)CC1 ?
FLuc counter: -1.8%; NPC1 prom act: 1.9%; ELG1 genotox: -14.7%; Rab9 prom act: -1.7%; ELG1 DNA repair: 23.1µM*

Results for Cc1c(NC(=O)c2ccc3c4c(cccc24)CC3)c(=O)n(-c2ccccc2)n1C ?
FLuc counter: -4.9%; NPC1 prom act: -0.6%; ELG1 genotox: -11.4%; SMN2 splice up: -8.3%; Rab9 prom act: 1.2%; ELG1 DNA repair: inconclusive

How did CC(=O)Nc1ccc(S(=O)(=O)Nc2cccc(-c3csc(C)n3)c2)cc1 do in these assays?
FLuc counter: -8.3%; NPC1 prom act: -6.3%; ELG1 genotox: -5.2%; Rab9 prom act: -10.5%; ELG1 DNA repair: inconclusive

What do the screens show for `Cc1cccc(Nc2nc(-c3c(C)nc4ccccn34)cs2)c1`?
FLuc counter: inconclusive; NPC1 prom act: -23.7%; ELG1 genotox: -15.1%; SMN2 splice up: -38.1%; Rab9 prom act: -20.5%; ELG1 DNA repair: inconclusive

How did CN(C)/C=N/c1ncc(C(=O)c2ccc(Cl)cc2Cl)s1 do in these assays?
FLuc counter: -11.0%; NPC1 prom act: 6.2%; ELG1 genotox: 1.0%; SMN2 splice up: -19.6%; Rab9 prom act: 14.5%; ELG1 DNA repair: 0.4%

What do the screens show for `Cc1nc(COc2ccccc2Cl)sc1-c1ccnc(N)n1`?
FLuc counter: 10.7µM*; NPC1 prom act: 1.7%; ELG1 genotox: 3.5%; Rab9 prom act: 15.6%; ELG1 DNA repair: 18.2%

What do the screens show for `CCOc1cccc2cc(-c3csc(NC(=O)CCC(=O)NCCCN4CCC(C)CC4)n3)c(=O)oc12`?
FLuc counter: 16.9µM*; NPC1 prom act: 27.0%; ELG1 genotox: 10.3µM*; SMN2 splice up: 8.91µM*; Rab9 prom act: 3.98µM*; ELG1 DNA repair: inconclusive

Results for CC(=O)c1ccc(NC(=O)/C(Cl)=C/c2ccccc2)cc1 ?
FLuc counter: 0.953µM*; NPC1 prom act: 3.55µM*; ELG1 genotox: 8.2µM*; SMN2 splice up: inconclusive; Rab9 prom act: 3.98µM*; ELG1 DNA repair: inconclusive

Results for COC(=O)[C@@H]1C2CC3c4[nH]c5cc(OC)ccc5c4CCN3CC2C[C@H](OC(=O)c2cc(OC)c(OC)c(OC)c2)C1OC (stereo not given in full) ?
SMN2 splice up: -2.6%

How did N#Cc1ccc(C(=O)NCC2CCCCC2)cc1 do in these assays?
FLuc counter: 3.9%; NPC1 prom act: -2.5%; ELG1 genotox: 6.9%; Rab9 prom act: -2.5%; ELG1 DNA repair: 24.5%

What do the screens show for `COc1cc(C2NC(=S)NC(C)=C2C(=O)Nc2ccc(C)cc2)ccc1O` (stereo not given)?
FLuc counter: inconclusive; NPC1 prom act: inconclusive; ELG1 genotox: 17.3%; Rab9 prom act: 2.24µM*; ELG1 DNA repair: inconclusive

What do the screens show for `O=C1O/C(=C/c2ccccc2)N=C1c1ccccc1`?
FLuc counter: 2.69µM*; NPC1 prom act: -0.7%; ELG1 genotox: -0.5%; SMN2 splice up: 6.8%; Rab9 prom act: -0.2%; ELG1 DNA repair: 0.6%

Results for O=C(NCc1ccc2c(c1)OCO2)c1ccccn1 ?
FLuc counter: -13.4%; NPC1 prom act: 13.0%; ELG1 genotox: 13.3%; SMN2 splice up: 13.2%; Rab9 prom act: 17.2%; ELG1 DNA repair: inconclusive

What do the screens show for `CCN(CC)C(=O)COc1ccc(N(C)S(=O)(=O)c2ccc(NC(C)=O)cc2)cc1`?
FLuc counter: -0.6%; NPC1 prom act: -0.3%; ELG1 genotox: -0.1%; Rab9 prom act: -1.9%; ELG1 DNA repair: inconclusive

How did COc1ccc(-c2noc(CSc3ccccc3)n2)cc1OC do in these assays?
FLuc counter: 13.5µM*; NPC1 prom act: inconclusive; ELG1 genotox: 13.6%; Rab9 prom act: 3.98µM*; ELG1 DNA repair: inconclusive

What do the screens show for `O=C(NCCc1ccccc1)c1cc(-c2ccco2)on1`?
FLuc counter: 6.01µM*; NPC1 prom act: 2.51µM*; ELG1 genotox: inconclusive; SMN2 splice up: 10µM*; Rab9 prom act: 2.82µM*; ELG1 DNA repair: inconclusive

How did CN(C(=O)c1cccc(NC(=O)C2CCN(C(=O)OC(C)(C)C)CC2)c1)C1CCCCC1 do in these assays?
ELG1 genotox: -8.2%; ELG1 DNA repair: 23.1µM*

What do the screens show for `COc1cccc(CNn2c(-c3cccc(C)c3)nc3ccccc3c2=O)c1`?
FLuc counter: 0.8%; NPC1 prom act: -0.2%; ELG1 genotox: -20.9%; SMN2 splice up: -19.6%; Rab9 prom act: -3.5%; ELG1 DNA repair: 20.6µM*

How did COc1cc(C(=O)OCC(=O)Nc2cc(S(=O)(=O)N3CCOCC3)ccc2C)ccc1OCC(C)C do in these assays?
FLuc counter: inconclusive; NPC1 prom act: -2.3%; ELG1 genotox: 11.6%; Rab9 prom act: -2.7%; ELG1 DNA repair: -16.9%

What do the screens show for `CCc1nn2c(-c3ccco3)ccnc2c1-c1ccc(F)cc1`?
FLuc counter: 10.7µM*; SMN2 splice up: -4.3%

What do the screens show for `COc1ccc2c(c1)C(c1cccs1)=NNC(c1ccncc1)=N2`?
FLuc counter: -15.8%; NPC1 prom act: -3.0%; ELG1 genotox: -6.1%; Rab9 prom act: -8.4%; ELG1 DNA repair: inconclusive

How did O=C1C(c2ccnc3ccccc23)=C(O)c2ccccc21 do in these assays?
FLuc counter: 0.107µM*; NPC1 prom act: 2.51µM*; ELG1 genotox: inconclusive; SMN2 splice up: 0.398µM*; Rab9 prom act: inconclusive; ELG1 DNA repair: inconclusive

Results for CCOC(=O)c1[nH]c(C)c(C(=O)OCC(=O)N2CCc3ccccc32)c1C ?
FLuc counter: -0.8%; NPC1 prom act: -3.1%; ELG1 genotox: 16.7%; SMN2 splice up: -0.6%; Rab9 prom act: -1.5%; ELG1 DNA repair: -1.4%
